Test results from PubChem BioAssay (EPA / NIEHS).
Active and inactive are the calls of the source. How the source made its calls: active means hit-call score of the fitted dose curve at least 0.9, where 1 is the maximum; inactive means score below 0.9.

Experiment: APR_HepG2_MitoticArrest_1hr: Apredica 1-hour HepG2 Assay for Mitotic Arrest (AID 2282672)
Conditions: high-content imaging, actives raise or lower the signal
Description: APR_HepG2_1hr is a cell-based, multiplexed-readout assay that uses HepG2, a human liver cell line, with measurements taken at 1 hour after chemical dosing in a 384-well plate.APR_HepG2_MitoticArrest_1hr is one of 10 assay component(s) measured or calculated from the APR_HepG2_1hr assay. It is designed to make measurements of cell phenotype, a form of morphology reporter, as detected with fluorescence intensity signals by HCS Fluorescent Imaging technology.Data from the assay component APR_HepG2_MitoticArrest_1hr was analyzed into 1 assay endpoint. This assay endpoint, APR_HepG2_MitoticArrest_1hr, was analyzed with bidirectional fitting relative to DMSO as the negative control and baseline of activity. Using a type of morphology reporter, measures of protein for gain or loss-of-signal activity can be used to understand the signaling at the pathway-level as they relate to the gene . Furthermore, this assay endpoint can be referred to as a primary readout, because this assay has produced multiple assay endpoints where this one serves a signaling function. To generalize the intended target to other relatable targets, this assay endpoint is annotated to the cell cycle intended target family, where the subfamily is arrest.
Cells were treated with dimethyl sulfoxide (DMSO) as a solvent control at a final concentration of 0.5% v/v or with compounds in DMSO with a resulting final DMSO concentration of 0.5% v/v. Compound treatment was done at concentrations of 0.39, 0.78, 1.56, 3.12, 6.24, 12.5, 25, 50, 100, and 200 uM in duplicate on each plate. Cells were treated with compounds for 1, 24, or 72 hr. Carbonyl […] m-chloro-phenylhydrazone (CCCP) and taxol were used as positive controls for mitochondrial function and cytoskeletal stability, respectively; DMSO served as the negative control for this experiment. Cells were fixed by the direct addition of 50 uL formaldehyde in Hank's Balanced Salt Solution (HBSS) to a final concentration of 3.7%. After incubation in the fixation medium for 30 min at room temperature (293-298 K), cells were rinsed twice with HBSS and treated with cell permeabilization buffer (16 uL of 0.5% Triton X-100) for 10 min at room temperature (293-298 K) before labeling. For mitochondrial membrane potential and mitochondrial measurements, pre-fixed cells were incubated with 50 uL of MitoTracker Red CMXRos (Invitrogen) at a concentration of 250 nM for 30 min before fixation. In the remaining cases, post-fixed cells were labeled by incubation with a multiplexed mixture of primary antibodies in HBSS for 60 min at room temperature (293-298 K) to detect immunoreactivity of c-Jun (1:500), phospho-histone H3 (1:100), phospho-histone H2A.x (1:200), p53 (1:400), alpha-tubulin (1:200) and Hoechst 33342 (2 ug/mL). Cells were labeled for multiplexed imaging on two separate plates: a) Hoechst 33342, MitoTracker Red, phospho-histone H3, and alpha-tubulin, and b) Hoechst 33342, phospho-histone H2A.x, and c-Jun. A final rinse with HBSS (50 uL) was performed before analysis. The primary and secondary antibodies for the proteins were phospho-histone H3 (rabbit anti-phospho-histone H3 and FITC-donkey anti-rabbit IgG), phospho-histone H2A.x (mouse anti-phospho-histone H2A.x and FITC-donkey anti-mouse IgG), c-Jun (rabbit anti-phospho-c-Jun and Cy3-donkey anti-rabbit IgG), p53 (sheep anti-p53 and Cy5-donkey anti-sheep IgG), alpha-tubulin (mouse anti-alpha-tubulin and Cy5-donkey anti-mouse IgG). These antibodies are available as the CellCiphr HepG2 assay kit (Millipore).Digital images of each well were captured using a Cellomics ArrayScan VTI (Thermo Scientific Cellomics) (0.8 NA objective, 0.63x optical coupler, and XF-93 filter set) at 20x magnification. The images were acquired using the autofocus feature of the ArrayScan instrument, which entails the following steps. First, the camera focuses on channel 1 (Hoechst 33342), where nuclei are identified. Second, a Z offset of 1 um is used for capturing mitochondria (MitoTracker Red). […]

Q: With CC(C)Nc1nc(Cl)nc(NC(C)C)n1 as the compound, how does the outcome read?
A: Its outcome is “inactive”.

Q: Which outcome does the source give for CCOC(=O)C(C)OC(=O)c1cc(Oc2ccc(C(F)(F)F)cc2Cl)ccc1[N+](=O)[O-] (stereo not given) here?
A: Its outcome is “inactive”.

Q: With CC(C)=CC1C(C(=O)OCc2coc(Cc3ccccc3)c2)C1(C)C (stereo not given) as the compound, how does the outcome read?
A: The outcome was “inactive”.

Q: With Nc1c(Cl)c(Cl)nc(C(=O)O)c1Cl as the compound, how does the outcome read?
A: Its outcome is “inactive”.

Q: With Nc1c(Cl)c(F)nc(OCC(=O)O)c1Cl as the compound, how does the outcome read?
A: Its outcome is “inactive”.

Q: Which outcome does the source give for CCOP(=S)(OCC)Oc1nc(Cl)n(C(C)C)n1 here?
A: Its outcome is “inactive”.

Q: For O=C(O)c1c(Cl)ccc2cc(Cl)cnc12, which outcome is on record?
A: The outcome was “inactive”.

Q: Which outcome does the source give for CC1(C)C(C=C(Cl)Cl)C1C(=O)OC(C#N)c1cccc(Oc2ccccc2)c1 (stereo not given) here?
A: Its outcome is “inactive”.

Q: With N#CN=C1SCCN1Cc1ccc(Cl)nc1 as the compound, how does the outcome read?
A: Its outcome is “inactive”.

Q: With COc1cc(Cl)c(OC)cc1Cl as the compound, how does the outcome read?
A: Its outcome is “inactive”.

Q: With Cn1c(-c2ccccc2)cc(-c2ccccc2)[n+]1C as the compound, how does the outcome read?
A: The outcome was “inactive”.

Q: With COCC(C)N(C(=O)CCl)c1c(C)csc1C (stereo not given) as the compound, how does the outcome read?
A: Its outcome is “inactive”.

Q: For COP(=O)(OC)O/C(C)=C/C(=O)N(C)C, which outcome is on record?
A: Its outcome is “inactive”.

Q: Which outcome does the source give for CCNP(=S)(OC)O/C(C)=C/C(=O)OC(C)C (stereo not given) here?
A: Its outcome is “inactive”.

Q: For CCCCC(O)(Cn1cncn1)c1ccc(Cl)cc1Cl (stereo not given), which outcome is on record?
A: Its outcome is “inactive”.

Q: Which outcome does the source give for CCSC(=O)N1CCCCCC1 here?
A: Its outcome is “inactive”.

Q: For COC(=O)NS(=O)(=O)c1ccc(N)cc1, which outcome is on record?
A: The outcome was “inactive”.

Q: For Cc1ccc(N=CN(C)C=Nc2ccc(C)cc2C)c(C)c1, which outcome is on record?
A: Its outcome is “inactive”.

Q: For CC1(C)CON(Cc2ccccc2Cl)C1=O, which outcome is on record?
A: Its outcome is “inactive”.

Q: For CCOc1cc(C(C)(C)C)ccc1C1COC(c2c(F)cccc2F)=N1 (stereo not given), which outcome is on record?
A: Its outcome is “inactive”.

Q: Which outcome does the source give for CC(C)N1C(=O)N(c2ccccc2)CSC1=NC(C)(C)C here?
A: Its outcome is “inactive”.

Q: Which outcome does the source give for C=CCOC(=O)C(C)(C)OC(=O)c1cc(-n2c(=O)cc(C(F)(F)F)n(C)c2=O)ccc1Cl here?
A: The outcome was “inactive”.

Q: With OC(c1ccc(Cl)cc1)(c1ccc(Cl)cc1)C(Cl)(Cl)Cl as the compound, how does the outcome read?
A: The outcome was “inactive”.

Q: For CC1(C)C(C(=O)OC(C#N)c2cccc(Oc3ccccc3)c2)C1(C)C (stereo not given), which outcome is on record?
A: The outcome was “inactive”.

Q: For COCc1cnc(C2=NC(C)(C(C)C)C(=O)N2)c(C(=O)O)c1 (stereo not given), which outcome is on record?
A: Its outcome is “inactive”.

Q: For CNC(=O)Oc1cccc2ccccc12, which outcome is on record?
A: The outcome was “inactive”.

Q: With COCC(=O)N(c1c(C)cccc1C)C(C)C(=O)OC (stereo not given) as the compound, how does the outcome read?
A: The outcome was “inactive”.

Q: Which outcome does the source give for CCNC(=O)NC(=O)C(C#N)=NOC here?
A: The outcome was “inactive”.

Q: Which outcome does the source give for Cc1nc(N(C)C)nc(OC(=O)N(C)C)c1C here?
A: The outcome was “inactive”.

Q: For CC(C)NC(=O)N1CC(=O)N(c2cc(Cl)cc(Cl)c2)C1=O, which outcome is on record?
A: Its outcome is “inactive”.

Q: For CC(C)N1C(=O)c2ccccc2NS1(=O)=O, which outcome is on record?
A: The outcome was “inactive”.

Q: For CCOP(=O)(OCC)Oc1nc(Cl)c(Cl)cc1Cl, which outcome is on record?
A: Its outcome is “inactive”.

Q: Which outcome does the source give for CS(=O)(=O)c1cc(C(F)(F)F)ccc1C(=O)c1cnoc1C1CC1 here?
A: The outcome was “inactive”.

Q: Which outcome does the source give for Cc1cnc(C2=NC(C)(C(C)C)C(=O)N2)c(C(=O)O)c1 (stereo not given) here?
A: Its outcome is “inactive”.

Q: For COC(=O)NC(=S)Nc1ccccc1NC(=S)NC(=O)OC, which outcome is on record?
A: Its outcome is “inactive”.

Q: Which outcome does the source give for N#Cc1c[nH]cc1-c1cccc2c1OC(F)(F)O2 here?
A: Its outcome is “inactive”.

Q: With O=C1C2CC=CCC2C(=O)N1SC(Cl)(Cl)Cl (stereo not given) as the compound, how does the outcome read?
A: Its outcome is “inactive”.

Q: For CN/C(=N\[N+](=O)[O-])NCc1cnc(Cl)s1, which outcome is on record?
A: Its outcome is “inactive”.

Q: With COC(=O)c1c(C(F)F)nc(C(F)(F)F)c(C2=NCCS2)c1CC(C)C as the compound, how does the outcome read?
A: Its outcome is “inactive”.

Q: With Clc1nc(Cl)nc(Nc2ccccc2Cl)n1 as the compound, how does the outcome read?
A: Its outcome is “inactive”.
